Key:
Experiment in all cases: growth AUC relative to DMSO control (median of replicates) (fraction); higher = more growth (less inhibition), active = hit call of the paper
Conditions in all cases: 20 µM; 24 h;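 active = AUC reduced over 20% with Padj below 0.05 in at least 2 of 3 replicates; inactive = otherwise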
Coprococcus comes = system: Coprococcus comes
In short: (§1)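 For each compound at 20 µM (1% DMSO), gut bacterial monocultures seeded at OD600 0.05 grew anaerobically in mGAM at 37 °C in round-bottom 96-well plates. Hourly OD600 readings over 24 h gave growth curves whose minimum OD was set to 0. Area under these curves was normalised to the plate median of solvent-only wells, or to row and column medians on the industrial chemical plate. Values are medians of three biological replicates grown on separate days.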

Escherichia coli ED1a = system: Escherichia coli ED1a
In short: as §1

Escherichia coli IAI1 = system: Escherichia coli IAI1
In short: as §1

Eubacterium rectale = system: Eubacterium rectale
In short: as §1

[1] = system: Fusobacterium nucleatum subsp. animalis
In short: as §1

Lactobacillus gasseri = system: Lactobacillus gasseri
In short: as §1

Lactobacillus paracasei = system: Lactobacillus paracasei
In short: as §1

Odoribacter splanchnicus = system: Odoribacter splanchnicus
In short: as §1

[2] = system: Parabacteroides distasonis
In short: as §1

Parabacteroides merdae = system: Parabacteroides merdae
In short: as §1

Roseburia intestinalis = system: Roseburia intestinalis
In short: as §1

Streptococcus salivarius = system: Streptococcus salivarius
In short: as §1

Measured: growth AUC

[O-][n+]1nc(-n2ccnc2)nc2ccc(Cl)cc21
inactive: Coprococcus comes 1.04 | Escherichia coli ED1a 0.95 | Escherichia coli IAI1 0.956 | Eubacterium rectale 1.12 | [1] 1.06 | Lactobacillus gasseri 0.831 | Lactobacillus paracasei 1.01 | Odoribacter splanchnicus 1.03 | [2] 0.897 | Parabacteroides merdae 1.02 | Roseburia intestinalis 0.984 | Streptococcus salivarius 1

Nc1ccc(S(=O)(=O)Nc2cnc3ccccc3n2)cc1
inactive: Coprococcus comes 0.996 | Escherichia coli ED1a 1 | Escherichia coli IAI1 0.975 | Eubacterium rectale 0.983 | [1] 0.936 | Lactobacillus gasseri 1.03 | Lactobacillus paracasei 0.887 | Odoribacter splanchnicus 1.01 | [2] 1.01 | Parabacteroides merdae 0.97 | Roseburia intestinalis 0.991 | Streptococcus salivarius 1.03

Br[C@@H]1CC[C@H](Br)[C@H](Br)CC[C@@H](Br)[C@@H](Br)CC[C@H]1Br
inactive: Coprococcus comes 1.05 | Escherichia coli ED1a 0.985 | Escherichia coli IAI1 1 | [1] 0.974 | Lactobacillus gasseri 0.789 | Lactobacillus paracasei 0.976 | Odoribacter splanchnicus 1.08 | Roseburia intestinalis 0.962 | Streptococcus salivarius 0.868
active: Eubacterium rectale 0.773 | [2] 0.232 | Parabacteroides merdae 0.351

CCCCOCCOC(=O)COc1ccc(Cl)cc1Cl
active: [2] 0.721
inactive: Coprococcus comes 0.982 | Escherichia coli ED1a 0.983 | Escherichia coli IAI1 0.983 | Eubacterium rectale 1.1 | [1] 0.92 | Lactobacillus gasseri 0.88 | Lactobacillus paracasei 0.962 | Odoribacter splanchnicus 0.97 | Parabacteroides merdae 0.954 | Roseburia intestinalis 0.941 | Streptococcus salivarius 0.948

CC(C)C(O)(c1ccc(OC(F)(F)F)cc1)c1cncnc1 (stereo not given)
inactive: Coprococcus comes 1.01 | Escherichia coli ED1a 0.981 | Escherichia coli IAI1 0.961 | Eubacterium rectale 0.994 | [1] 0.926 | Lactobacillus gasseri 1.05 | Lactobacillus paracasei 1.02 | Odoribacter splanchnicus 0.938 | [2] 0.959 | Roseburia intestinalis 1.04 | Streptococcus salivarius 1.04
active: Parabacteroides merdae 0.588

CC(C)(SC(=O)N1CCCCC1)c1ccccc1
active: [2] 0.778
inactive: Coprococcus comes 0.998 | Escherichia coli ED1a 1.01 | Escherichia coli IAI1 1.01 | Eubacterium rectale 1.02 | [1] 1.07 | Lactobacillus gasseri 1.01 | Lactobacillus paracasei 1.02 | Odoribacter splanchnicus 1 | Parabacteroides merdae 0.965 | Roseburia intestinalis 1.05 | Streptococcus salivarius 0.98

Cc1cc(CC(C)CC(C)(C)C)n(O)c(=O)c1.NCCO (stereo not given)
inactive: Coprococcus comes 0.995 | Escherichia coli ED1a 1.04 | Escherichia coli IAI1 1 | Eubacterium rectale 0.788 | [1] 1.02 | Lactobacillus gasseri 0.971 | Lactobacillus paracasei 1.01 | Odoribacter splanchnicus 0.997 | [2] 1 | Parabacteroides merdae 1.03 | Roseburia intestinalis 0.995 | Streptococcus salivarius 1.02

NC(=O)Cc1cccc2ccccc12
inactive: Coprococcus comes 1.04 | Escherichia coli ED1a 0.99 | Escherichia coli IAI1 1.01 | Eubacterium rectale 0.994 | [1] 1.06 | Lactobacillus gasseri 1.04 | Lactobacillus paracasei 1.01 | Odoribacter splanchnicus 0.992 | [2] 1.01 | Parabacteroides merdae 1.01 | Roseburia intestinalis 1.05 | Streptococcus salivarius 1.05

C=CCOC(Cn1ccnc1)c1ccc(Cl)cc1Cl (stereo not given)
inactive: Escherichia coli ED1a 0.986 | Escherichia coli IAI1 0.967 | [1] 0.938 | Lactobacillus gasseri 0.851 | Lactobacillus paracasei 0.969 | Odoribacter splanchnicus 0.882 | [2] 0.847 | Parabacteroides merdae 0.919 | Streptococcus salivarius 0.915
active: Coprococcus comes 0.0723 | Eubacterium rectale 0.0607 | Roseburia intestinalis 0.767

O=C(Nc1ccc(F)cc1-c1ccc(Cl)c(Cl)c1)c1cn[nH]c1C(F)F
inactive: Coprococcus comes 0.916 | Escherichia coli ED1a 0.974 | Escherichia coli IAI1 0.945 | Eubacterium rectale 0.82 | [1] 0.983 | Lactobacillus gasseri 0.814 | Lactobacillus paracasei 0.953 | Roseburia intestinalis 0.892 | Streptococcus salivarius 0.945
active: Odoribacter splanchnicus 0.553 | [2] 0.373 | Parabacteroides merdae 0.779

COC(=O)c1csc(C)c1S(=O)(=O)NC(=O)n1nc(OC)n(C)c1=O
inactive: Coprococcus comes 1.01 | Escherichia coli ED1a 1 | Escherichia coli IAI1 0.971 | Eubacterium rectale 1.11 | [1] 0.942 | Lactobacillus gasseri 0.805 | Lactobacillus paracasei 0.993 | Odoribacter splanchnicus 0.982 | [2] 0.801 | Parabacteroides merdae 0.99 | Roseburia intestinalis 0.974 | Streptococcus salivarius 0.931

CC(C)N(C(=O)CS(=O)CC(=O)O)c1ccc(F)cc1 (stereo not given)
inactive: Coprococcus comes 0.957 | Escherichia coli ED1a 1 | Escherichia coli IAI1 0.941 | Eubacterium rectale 0.829 | [1] 0.969 | Lactobacillus gasseri 1.01 | Lactobacillus paracasei 0.97 | Odoribacter splanchnicus 1.06 | [2] 1.08 | Parabacteroides merdae 0.977 | Roseburia intestinalis 1.03 | Streptococcus salivarius 0.948

Clc1ccc(Sc2cc(Cl)c(Cl)cc2Cl)cc1
inactive: Coprococcus comes 0.964 | Escherichia coli ED1a 0.972 | Escherichia coli IAI1 0.984 | Eubacterium rectale 0.943 | [1] 1.04 | Lactobacillus gasseri 0.86 | Lactobacillus paracasei 1.05 | Odoribacter splanchnicus 1.1 | [2] 1.01 | Parabacteroides merdae 0.976 | Roseburia intestinalis 0.937 | Streptococcus salivarius 0.933

N#Cc1cc(Cl)c(O)c(Cl)c1
inactive: Coprococcus comes 1.02 | Escherichia coli ED1a 0.926 | Escherichia coli IAI1 0.9 | Eubacterium rectale 0.972 | [1] 1.03 | Lactobacillus gasseri 1.17 | Lactobacillus paracasei 1.03 | Odoribacter splanchnicus 0.998 | [2] 0.956 | Parabacteroides merdae 0.93 | Roseburia intestinalis 1.08 | Streptococcus salivarius 1.02

C=C1C[C@]23C[C@@]1(O)CC[C@H]2[C@@]12C=C[C@H](O)[C@@](C)(C(=O)O1)[C@H]2[C@@H]3C(=O)O
inactive: Coprococcus comes 0.975 | Escherichia coli ED1a 0.982 | Escherichia coli IAI1 1.01 | Eubacterium rectale 1.14 | [1] 0.967 | Lactobacillus gasseri 0.921 | Lactobacillus paracasei 0.94 | Odoribacter splanchnicus 0.779 | [2] 0.778 | Parabacteroides merdae 0.995 | Roseburia intestinalis 0.881 | Streptococcus salivarius 0.904

CCCCOCN(C(=O)CS(=O)(=O)[O-])c1c(CC)cccc1CC.[Na+]
inactive: Coprococcus comes 0.957 | Escherichia coli ED1a 0.973 | Escherichia coli IAI1 0.991 | Eubacterium rectale 0.975 | [1] 0.947 | Lactobacillus gasseri 0.914 | Lactobacillus paracasei 0.957 | Odoribacter splanchnicus 0.938 | [2] 1 | Parabacteroides merdae 0.962 | Roseburia intestinalis 0.935 | Streptococcus salivarius 0.97

NC(=S)Nc1cccc2ccccc12
inactive: Coprococcus comes 0.974 | Escherichia coli ED1a 0.96 | Escherichia coli IAI1 0.959 | Eubacterium rectale 1.03 | [1] 0.924 | Lactobacillus gasseri 0.888 | Lactobacillus paracasei 0.946 | Odoribacter splanchnicus 0.983 | [2] 1.05 | Parabacteroides merdae 0.915 | Roseburia intestinalis 0.917 | Streptococcus salivarius 0.886

O=S(=O)(Oc1ccc(Cl)cc1Cl)c1ccccc1
inactive: Coprococcus comes 1.03 | Escherichia coli ED1a 0.98 | Escherichia coli IAI1 0.986 | Eubacterium rectale 1.02 | [1] 0.938 | Lactobacillus gasseri 1.03 | Lactobacillus paracasei 1.14 | Odoribacter splanchnicus 1.09 | [2] 0.972 | Parabacteroides merdae 1.02 | Roseburia intestinalis 0.974 | Streptococcus salivarius 1.03

CNc1nc(NC(C)C)nc(SC)n1
inactive: Coprococcus comes 0.962 | Escherichia coli ED1a 1 | Escherichia coli IAI1 0.988 | Eubacterium rectale 0.879 | [1] 0.922 | Lactobacillus gasseri 1.18 | Lactobacillus paracasei 1.05 | Odoribacter splanchnicus 0.984 | [2] 0.985 | Parabacteroides merdae 0.993 | Roseburia intestinalis 0.995 | Streptococcus salivarius 0.975

CCOC(=O)C1CC(=O)C(=C(O)C2CC2)C(=O)C1 (stereo not given)
inactive: Coprococcus comes 1.02 | Escherichia coli ED1a 0.972 | Escherichia coli IAI1 1.01 | Eubacterium rectale 0.961 | [1] 1.01 | Lactobacillus gasseri 1.01 | Lactobacillus paracasei 0.937 | Odoribacter splanchnicus 0.976 | [2] 0.984 | Parabacteroides merdae 1.03 | Roseburia intestinalis 1 | Streptococcus salivarius 0.988

O=c1cc(Cl)[nH]nc1-c1ccccc1
inactive: Coprococcus comes 0.973 | Escherichia coli ED1a 0.956 | Escherichia coli IAI1 0.954 | Eubacterium rectale 0.939 | [1] 0.995 | Lactobacillus gasseri 0.992 | Lactobacillus paracasei 0.748 | Odoribacter splanchnicus 1.02 | [2] 1.02 | Parabacteroides merdae 0.982 | Roseburia intestinalis 0.977 | Streptococcus salivarius 1.03

O=C(O)c1ccc(Cl)cc1Cl
inactive: Coprococcus comes 1 | Escherichia coli ED1a 0.986 | Escherichia coli IAI1 0.993 | Eubacterium rectale 0.957 | [1] 0.891 | Lactobacillus gasseri 0.991 | Lactobacillus paracasei 0.994 | Odoribacter splanchnicus 1.01 | [2] 0.984 | Parabacteroides merdae 0.989 | Roseburia intestinalis 0.997 | Streptococcus salivarius 1

O=C(O)c1cccc2nnsc12
inactive: Coprococcus comes 0.996 | Escherichia coli ED1a 0.989 | Escherichia coli IAI1 0.991 | Eubacterium rectale 1.01 | [1] 0.982 | Lactobacillus gasseri 0.936 | Lactobacillus paracasei 0.909 | Odoribacter splanchnicus 1.03 | [2] 0.999 | Parabacteroides merdae 0.998 | Roseburia intestinalis 0.989 | Streptococcus salivarius 1.01

COCC(=O)N(c1c(C)cccc1C(=O)O)C(C)C(=O)O (stereo not given)
inactive: Coprococcus comes 1.01 | Escherichia coli ED1a 0.986 | Escherichia coli IAI1 0.978 | Eubacterium rectale 0.949 | [1] 0.879 | Lactobacillus gasseri 1.07 | Lactobacillus paracasei 0.734 | Odoribacter splanchnicus 1.1 | [2] 1.01 | Parabacteroides merdae 0.989 | Roseburia intestinalis 1.02 | Streptococcus salivarius 0.982

CC(C)c1ccccc1
inactive: Coprococcus comes 0.983 | Escherichia coli ED1a 0.987 | Escherichia coli IAI1 0.999 | Eubacterium rectale 0.968 | [1] 0.92 | Lactobacillus gasseri 1.17 | Lactobacillus paracasei 0.996 | Odoribacter splanchnicus 0.999 | [2] 1.04 | Parabacteroides merdae 1.02 | Roseburia intestinalis 0.991 | Streptococcus salivarius 0.968

— the supplement of paper PMC12669032
